Screens: PubChem BioAssay, several laboratories
PfHsp90 set2 – growth inhibition of PfHsp90-expressing yeast, primary screen, antimalarial PfHsp90 inhibitor project, S. cerevisiae, BacTiter-Glo luminescence, single point, set 2; 310,000 compounds, 0.32% hits; BacTiter-Glo ATP, 48 h; yeast lacking PDR1 and PDR3 efflux regulators; inhibition, % at 9.4 µM; AID 504621, 2011;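 active means every replicate shows inhibition above about 80%, whatever the replicate mean, limit read from the data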;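 further: 0% = DMSO neutral controls and 100% = 20 µM radicicol positive controls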
tim10-1 inh – growth inhibitors of tim10-1 mutant yeast, primary screen, luminescence, uHTS | 330,000 compounds, 2.2% hits | AID 463190, 2010 | S. cerevisiae tim10-1 ts strain growth, BacTiter-Glo, 24 h | inhibition, % at 20 µM;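 active means inhibition of at least 40%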;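 further: mutant grown at 25 °C; 0% = DMSO wells with yeast and 100% = wells holding no yeast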
tim23-1 inh – growth inhibitors of tim23-1 mutant yeast, primary screen, luminescence, uHTS. 330,000 compounds, 1.3% hits. AID 463212, 2010. inhibition, % at 20 µM. S. cerevisiae tim23-1 growth, BacTiter-Glo luminescence, 24 h;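 active means growth inhibition of the mutant yeast at or above 50%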;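 further: temperature-sensitive mutant grown at 25 °C; plate controls were DMSO-treated mutant yeast for no effect and medium wells lacking yeast for full effect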
TIM10 inh – growth inhibitors of isogenic TIM10 control yeast, primary screen, counter-screen for tim10-1 yeast inhibitor project, luminescence, uHTS; 330,000 compounds, 1.4% hits; S. cerevisiae TIM10 strain growth, BacTiter-Glo luminescence, 24 h; AID 463195, 2010; inhibition, % at 10 µM;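 active means inhibition of 40% or more at the single tested concentration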;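 further: wild-type TIM10 isogenic control strain grown at permissive 25 °C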
Rce1 inhib – yeast Rce1p protease inhibitors, primary screen, biochemical, fluorescence, cell-free homogeneous. CAAX prenyl protease 2 (Saccharomyces cerevisiae (strain ATCC 204508 / S288c)), Q03530. yeast membranes, quenched prenylated peptide cleavage fluorescence. calls only. 290,000 compounds, 0.27% hits;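 active means fall in fluorescence gain of 50% or more versus controls, with final raw signal at or below 3038400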;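 further: plate controls were neutral control wells for no effect and wells lacking membranes for full effect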
Target sequence (Q03530 whole entry, looked up): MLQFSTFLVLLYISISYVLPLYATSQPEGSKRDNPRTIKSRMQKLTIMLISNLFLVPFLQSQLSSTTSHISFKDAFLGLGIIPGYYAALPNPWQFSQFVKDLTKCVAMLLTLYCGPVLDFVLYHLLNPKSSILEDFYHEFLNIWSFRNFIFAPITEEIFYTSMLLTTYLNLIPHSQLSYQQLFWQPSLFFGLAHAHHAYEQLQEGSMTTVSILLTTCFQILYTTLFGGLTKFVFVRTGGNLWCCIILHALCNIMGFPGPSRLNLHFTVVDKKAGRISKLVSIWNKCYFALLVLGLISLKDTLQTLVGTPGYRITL
tim10-1 conf – growth inhibitors of tim10-1 mutant yeast, confirmation, single concentration, luminescence, S. cerevisiae; inhibition, % at 20 µM; 7,400 compounds, 56% hits; shares compounds with tim10-1 inh; S. cerevisiae tim10-1 ts strain growth, BacTiter-Glo, 24 h;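 active means inhibition of yeast growth at or above a set limit in either of two repeat tests at 20 µM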;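 further: tim10-1 mutant grown at permissive 25 °C to find synthetic lethal compounds; 0% = DMSO yeast wells and 100% = medium wells without yeast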
Numbers without * were called inactive. An excerpt weighted towards active compounds, which were near 3.7% of everything screened.

Screening CCn1c(=O)n(CC)c2cc(N3CCCC3)c(NC(=O)c3cc(Br)ccc3OC)cc21 returned tim10-1 inh 44.4*, tim23-1 inh 40.5, TIM10 inh 4.3, Rce1 inhib inactive and tim10-1 conf -2.6.
`COc1ccc(CNC(=O)c2nc(S(=O)(=O)Cc3ccccc3)ncc2Cl)cc1` gave PfHsp90 set2 9.3, tim10-1 inh 58.8*, tim23-1 inh 42.1, TIM10 inh 29.0, Rce1 inhib inactive and tim10-1 conf 30.8*.
CCOC(=O)N1CCN(C(=O)CCc2c(C)nc3c(c(C)nn3-c3ccc(C)c(C)c3)c2C)CC1 was read as PfHsp90 set2 4.9, tim10-1 inh 40.0, tim23-1 inh 30.4, TIM10 inh 29.7, Rce1 inhib inactive and tim10-1 conf 35.5*.
Screening COc1ccccc1NC(=O)c1ccc(N)cc1 returned tim10-1 inh -8.4, tim23-1 inh -4.5, TIM10 inh -1.9 and Rce1 inhib inactive.
CC(=O)c1ccc(NC(=S)NC(C)c2ccc(Cl)cc2Cl)cc1 (configuration not stated) was read as tim10-1 inh 55.7*, tim23-1 inh 27.0, TIM10 inh 25.9, Rce1 inhib inactive and tim10-1 conf 33.4*.
`COc1ccccc1C(=O)Nc1ccc(S(=O)(=O)N2CCCCC2)cc1` gave PfHsp90 set2 8.4, tim10-1 inh 48.0*, tim23-1 inh 12.6, TIM10 inh 25.7, Rce1 inhib inactive and tim10-1 conf 39.8*.
For COc1ccc(/C=C/C(=O)NC(=S)NNC(=O)c2cccnc2)cc1 the results were PfHsp90 set2 38.2, tim10-1 inh 22.0, tim23-1 inh -3.5, TIM10 inh 18.6 and Rce1 inhib inactive.
`O=S(=O)(c1cccc(COc2c(Cl)cccc2Cl)c1)N1CCOCC1` gave tim10-1 inh 40.2*, tim23-1 inh 29.6, TIM10 inh -0.4, Rce1 inhib inactive and tim10-1 conf 14.8.
For Cc1ccc(/C=N/n2c(-c3cccnc3)n[nH]c2=S)s1 the results were PfHsp90 set2 -19.8, tim10-1 inh 23.0, tim23-1 inh 18.1, TIM10 inh -2.9 and Rce1 inhib inactive.
CCc1ccccc1S(=O)(=O)c1c(C)cc(C)nc1Cl was read as PfHsp90 set2 -7.7, tim10-1 inh 10.9, tim23-1 inh 18.7, TIM10 inh -17.3 and Rce1 inhib inactive.
`CNc1nc(Nc2ccccc2)nc(OCC(F)(F)F)n1` gave PfHsp90 set2 13.5, tim10-1 inh 7.4, tim23-1 inh -21.0, TIM10 inh 14.9 and Rce1 inhib inactive.
For CCC(C(=O)N1CCN(c2ccccc2OC)CC1)c1ccccc1 (configuration not stated) the results were PfHsp90 set2 -0.5, tim10-1 inh 42.3*, tim23-1 inh 25.7, TIM10 inh 1.7, Rce1 inhib inactive and tim10-1 conf 12.8.
Screening CCOC(=O)/C(C#N)=C/c1cc2ccccc2nc1N1CCOCC1 returned PfHsp90 set2 11.0, tim10-1 inh 32.9, tim23-1 inh 30.7, TIM10 inh 22.3 and Rce1 inhib inactive.
Screening Cn1c(=O)c2c(SCC(=O)N3CCOCC3)nc(-c3ccccc3Cl)nc2n(C)c1=O returned PfHsp90 set2 7.6, tim10-1 inh 14.7, tim23-1 inh 16.2, TIM10 inh 3.3 and Rce1 inhib inactive.
`Cc1cc(C(=O)CSc2nnc(-c3ccc(Cl)cc3)n2CC2CCCO2)c(C)n1C` (configuration not stated) gave PfHsp90 set2 2.9, tim10-1 inh 50.0*, tim23-1 inh 32.6, TIM10 inh 13.8, Rce1 inhib inactive and tim10-1 conf 34.9*.
`O=C1c2ccccc2S(=O)(=O)N1CC(O)Cn1ccc2ccccc21` (configuration not stated) gave PfHsp90 set2 -6.5, tim10-1 inh 41.8*, tim23-1 inh 45.2, TIM10 inh 22.8, Rce1 inhib inactive and tim10-1 conf 20.1.
O=C(Cc1ccc(F)cc1)N/N=C/c1ccccn1 was read as PfHsp90 set2 26.1, tim10-1 inh 7.6, tim23-1 inh 5.4 and TIM10 inh 0.3.
Screening CN(C)c1cc2c(c(N(C)C)c1)C(=O)c1ccccc1C2=O returned PfHsp90 set2 11.5, tim10-1 inh 44.1*, tim23-1 inh 24.2, TIM10 inh 16.9, Rce1 inhib inactive and tim10-1 conf 33.5*.
For COc1ccc(CCNS(=O)(=O)c2ccc(OC)cc2)cc1 the results were tim10-1 inh 43.9*, tim23-1 inh 41.1, TIM10 inh 3.6, Rce1 inhib inactive and tim10-1 conf 31.6.
Screening CCn1c(SCc2cccc(C)c2)nnc1-c1ccccc1 returned PfHsp90 set2 -22.0, tim10-1 inh 47.4*, tim23-1 inh 37.3, TIM10 inh 29.2, Rce1 inhib inactive and tim10-1 conf 29.1.
Screening N#Cc1c2c(c(Nc3ccc(O)cc3)n3c1nc1ccccc13)CCC2 returned PfHsp90 set2 -10.9, tim10-1 inh 26.6, tim23-1 inh 8.9, TIM10 inh 14.4 and Rce1 inhib inactive.
COc1cc(NC(=S)N(C)CCC#N)c(OC)cc1Cl was read as PfHsp90 set2 9.5, tim10-1 inh 8.3, tim23-1 inh -1.2, TIM10 inh 6.8 and Rce1 inhib inactive.
O=C1CC(Sc2nnnn2-c2ccccc2)C(=O)N1c1cccc(Cl)c1 (configuration not stated) was read as PfHsp90 set2 -5.7, tim10-1 inh 49.1*, tim23-1 inh 41.1, TIM10 inh 38.4, Rce1 inhib inactive and tim10-1 conf 46.6*.
`CC1Cc2ccccc2N1C(=O)COC(=O)CNC(=O)c1ccc(Br)o1` (configuration not stated) gave PfHsp90 set2 2.7, tim10-1 inh 10.0, tim23-1 inh -0.8, TIM10 inh 18.8 and Rce1 inhib inactive.
For O=C(Cc1ccc(S(=O)(=O)N2CCOCC2)s1)Nc1cc(Cl)ccc1Cl the results were PfHsp90 set2 -4.7, tim10-1 inh 44.3*, tim23-1 inh 34.3, TIM10 inh 22.8 and tim10-1 conf 35.6*.
Screening CN(CC1CCCN(CCc2ccc(Cl)cc2)C1)C(=O)c1ccco1 (configuration not stated) returned PfHsp90 set2 6.5, tim10-1 inh 2.5, tim23-1 inh 14.6, TIM10 inh -0.3 and Rce1 inhib inactive.
`COc1ccc(OC)c(S(=O)(=O)n2nnc3cc(Cl)ccc32)c1` gave PfHsp90 set2 -2.6, tim10-1 inh 19.4, tim23-1 inh 9.6, TIM10 inh 0.3 and Rce1 inhib inactive.
